Data from PubChem BioAssay (NCATS).
Records with an inconclusive call do not appear. The source made the active and inactive calls. The call rests on the fitted dose curve; in most records, active means well fitted curve in the direction sought with a large enough effect; inconclusive means small, poorly fitted or top-dose-only effect, or another doubt; inactive means no such curve, though single readings can be large; an effect the other way counts as inactive or inconclusive.

Assays:
[1] = NS1 protein of Zika virus - qHTS assay to identify small molecule inhibitors in human HEK 293 cells (AID 1347053);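 further: series mostly up to about 46 µM; plate controls were infected untreated cells for no effect and uninfected cells for full effect; nearly all actives have a fitted effect of over 55% in size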
Summary of the method: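 Following 20 h seeding, HEK 293 cells took compound, then 1 h later ZIKV MR766 (MOI = 0.5). Incubation ran 24 h at 37 C before TR-FRET detection of NS1; a drop in signal indicates inhibition.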

[2] = qHTS of pediatric cancer cell lines to identify multiple opportunities for drug repurposing: Primary screen for TC32 cells (AID 1347089); further: on the % scale 0 is the no-effect control and ±100 the full control effect; nearly all actives have a fitted effect of over 60% in size
Summary of the method: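 Luminescent CellTiter-Glo read-out of metabolically active TC32 cells after 48 h compound exposure. Primary: MIPE 11-point, 0.78 nM–46 µM; NPC 8-point, 0.59 nM–46 µM. Confirmatory: 11-point dilutions.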

[3] = qHTS of pediatric cancer cell lines to identify multiple opportunities for drug repurposing: Primary screen for DAOY cells (AID 1347090);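 further: series mostly up to about 46 µM; plate controls were DMSO for no effect and bortezomib for full effect; nearly all actives have a fitted effect of over 55% in size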
Summary of the method: (§1)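 Viability measured as metabolically active cells via CellTiter-Glo luminescence following 48 hours of compound exposure, 11-point dilutions in confirmatory testing. 500-1,000 cells/well plated 5 hours before dosing; controls were DMSO and 2.3 µM bortezomib.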

[4] = qHTS of pediatric cancer cell lines to identify multiple opportunities for drug repurposing: Primary screen for SJ-GBM2 cells (AID 1347091);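 further: plate controls were DMSO neutral control for no effect and bortezomib for full effect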
Summary of the method: as §1

[5] = qHTS of pediatric cancer cell lines to identify multiple opportunities for drug repurposing: Primary screen for A673 cells (AID 1347092); further: on the % scale 0 is the no-effect control and ±100 the full control effect; nearly all actives have a fitted effect of over 45% in size
Summary of the method: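 A673 cells (500-1,000 cells/well in growth media) were pre-incubated 5 h at 37 degrees C, then exposed to compounds for 48 h. Viability was read as CellTiter-Glo luminescence; concentration-response curves came directly from the primary screen.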

[6] = qHTS of pediatric cancer cell lines to identify multiple opportunities for drug repurposing: Primary screen for SK-N-MC cells (AID 1347093);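 further: series mostly up to about 46 µM; plate controls were DMSO neutral control for no effect and bortezomib for full effect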
Summary of the method: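 Metabolically active cells were quantified by ATP-dependent luminescence (CellTiter-Glo, 15 min at room temperature) following 48 h treatment. Cells had been plated at 500-1,000 per well and settled for 5 h beforehand.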

[7] = qHTS of pediatric cancer cell lines to identify multiple opportunities for drug repurposing: Primary screen for NB-EBc1 cells (AID 1347095);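 further: plate controls were DMSO neutral control for no effect and bortezomib for full effect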
Summary of the method: (§2)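 ATP-based luminescence (CellTiter-Glo) quantifies viability after a 48-hour exposure. Compounds are dosed across 8 or 11 final concentrations; DMSO and 2.3 µM bortezomib serve as controls.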

[8] = qHTS of pediatric cancer cell lines to identify multiple opportunities for drug repurposing: Primary screen for U-2 OS cells (AID 1347096);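 further: plate controls were DMSO wells for no effect and bortezomib positive control wells for full effect; nearly all actives have a fitted effect of over 50% in size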
Summary of the method: (§3)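 Viability after 48 h compound treatment at 37C, 500-1,000 cells/well, read as ATP luminescence with CellTiter-Glo. Primary screens used 11-point (MIPE, 0.78 nM-46 µM) or 8-point (NPC, 0.59 nM-46 µM) final concentrations; follow-up screens used 11-point dilutions.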

[9] = qHTS of pediatric cancer cell lines to identify multiple opportunities for drug repurposing: Primary screen for Saos-2 cells (AID 1347097); further: on the % scale 0 is the no-effect control and ±100 the full control effect; nearly all actives have a fitted effect of over 40% in size
Summary of the method: as §2

[10] = qHTS of pediatric cancer cell lines to identify multiple opportunities for drug repurposing: Primary screen for SK-N-SH cells (AID 1347098);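 further: DMSO served as neutral control and bortezomib at 2.3 µM as positive control; on the % scale 0 is the no-effect control and ±100 the full control effect; nearly all actives have a fitted effect of over 65% in size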
Summary of the method: (§4)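 Cells (500-1,000/well) rested 5 h, then received compounds for 48 h; metabolically active cells were measured by CellTiter-Glo luminescence. Final concentrations spanned up to 46 µM (MIPE, 11-point) or 0.59 nM-46 µM (NPC, 8-point) in primary screens, 11-point in follow-ups.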

[11] = qHTS of pediatric cancer cell lines to identify multiple opportunities for drug repurposing: Primary screen for LAN-5 cells (AID 1347100);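 further: plate controls were DMSO neutral control for no effect and bortezomib positive control for full effect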
Summary of the method: as §3

[12] = qHTS of pediatric cancer cell lines to identify multiple opportunities for drug repurposing: Primary screen for BT-12 cells (AID 1347101);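 further: plate controls were DMSO for no effect and bortezomib positive control for full effect; nearly all actives have a fitted effect of over 25% in size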
Summary of the method: as §4

[13] = qHTS of pediatric cancer cell lines to identify multiple opportunities for drug repurposing: Primary screen for Rh18 cells (AID 1347102); further: on the % scale 0 is the no-effect control and ±100 the full control effect; nearly all actives have a fitted effect of over 65% in size
Summary of the method: as §3

[14] = qHTS of pediatric cancer cell lines to identify multiple opportunities for drug repurposing: Primary screen for RD cells (AID 1347104);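 further: plate controls were DMSO for no effect and bortezomib for full effect; nearly all actives have a fitted effect of over 55% in size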
Summary of the method: as §2

[15] = qHTS of pediatric cancer cell lines to identify multiple opportunities for drug repurposing: Primary screen for MG 63 (6-TG R) cells (AID 1347105); further: on the % scale 0 is the no-effect control and ±100 the full control effect; nearly all actives have a fitted effect of over 50% in size
Summary of the method: as §2

[16] = qHTS of pediatric cancer cell lines to identify multiple opportunities for drug repurposing: Primary screen for control Hh wild type fibroblast cells (AID 1347106);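 further: series mostly up to about 46 µM; on the % scale 0 is the no-effect control and ±100 the full control effect; a drop in luminescence marks cytotoxicity and a rise apparent proliferation; nearly all actives have a fitted effect of over 55% in size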
Summary of the method: as §3

[17] = qHTS of pediatric cancer cell lines to identify multiple opportunities for drug repurposing: Primary screen for Rh30 cells (AID 1347107); further: series mostly up to about 46 µM; on the % scale 0 is the no-effect control and ±100 the full control effect; nearly all actives have a fitted effect of over 75% in size
Summary of the method: as §3

[18] = qHTS of pediatric cancer cell lines to identify multiple opportunities for drug repurposing: Primary screen for BT-37 cells (AID 1347094);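 further: series mostly up to about 57 µM; plate controls were DMSO for no effect and bortezomib for full effect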
Summary of the method: as §2

[19] = qHTS of pediatric cancer cell lines to identify multiple opportunities for drug repurposing: Primary screen for NB1643 cells (AID 1347099);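 further: plate controls were DMSO neutral control for no effect and bortezomib positive control for full effect; nearly all actives have a fitted effect of over 50% in size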
Summary of the method: as §2

[20] = qHTS of pediatric cancer cell lines to identify multiple opportunities for drug repurposing: Primary screen for OHS-50 cells (AID 1347103);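 further: plate controls were DMSO neutral control for no effect and bortezomib positive control for full effect; nearly all actives have a fitted effect of over 40% in size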
Summary of the method: as §4

O[C@@H]1CO[C@H]2[C@@H]1OC[C@@H]2O
inactive: outcome [1] | outcome [2] | outcome [3] | outcome [4] | outcome [5] | Potency [6] | outcome [7] | outcome [8] | outcome [9] | outcome [10] | outcome [11] | outcome [12] | outcome [13] | outcome [14] | outcome [15] | outcome [16] | outcome [17]

CC1(C)S[C@@H]2[C@H](NC(=O)C(C(=O)O)c3ccccc3)C(=O)N2[C@H]1C(=O)O (some centres not stated)
inactive: outcome [1] | outcome [2] | outcome [3] | outcome [5] | Potency [6] | outcome [18] | outcome [7] | outcome [8] | outcome [9] | outcome [10] | Potency [19] | outcome [11] | outcome [12] | outcome [13] | outcome [20] | outcome [14] | outcome [15] | outcome [16] | outcome [17]

C[n+]1ccccc1/C=N/O
inactive: outcome [1] | outcome [2] | outcome [3] | outcome [5] | Potency [6] | outcome [18] | outcome [7] | outcome [8] | outcome [9] | outcome [10] | Potency [19] | outcome [11] | outcome [12] | outcome [13] | outcome [20] | outcome [14] | outcome [15] | outcome [16] | outcome [17]

NCC1CCC(C(=O)Oc2ccc(CCC(=O)O)cc2)CC1 (configuration not stated)
inactive: outcome [1] | outcome [2] | outcome [3] | outcome [5] | Potency [6] | outcome [18] | outcome [8] | outcome [9] | outcome [10] | Potency [19] | outcome [11] | outcome [12] | outcome [13] | outcome [20] | outcome [14] | outcome [15] | outcome [16] | outcome [17]

Cc1c(NC(=O)c2cccnc2)c(=O)n(-c2ccccc2)n1C
inactive: outcome [1] | outcome [2] | outcome [3] | outcome [5] | Potency [6] | outcome [18] | outcome [7] | outcome [8] | outcome [9] | outcome [10] | Potency [19] | outcome [11] | outcome [12] | outcome [13] | outcome [20] | outcome [14] | outcome [15] | outcome [16] | outcome [17]

Cc1cccc(Nc2ccccc2C(=O)O)c1C
inactive: outcome [1] | outcome [2] | outcome [3] | outcome [5] | outcome [18] | outcome [7] | outcome [8] | outcome [10] | Potency [19] | outcome [11] | outcome [12] | outcome [13] | outcome [20] | outcome [14] | outcome [15] | outcome [16] | outcome [17]

CCOC(=O)c1cccnc1
inactive: outcome [1] | outcome [2] | outcome [3] | outcome [5] | Potency [6] | outcome [7] | outcome [8] | outcome [9] | outcome [10] | Potency [19] | outcome [11] | outcome [12] | outcome [13] | outcome [20] | outcome [14] | outcome [15] | outcome [16] | outcome [17]

CN/C(=C\[N+](=O)[O-])NCCSCc1csc(CN(C)C)n1
inactive: outcome [1] | outcome [3] | outcome [4] | outcome [5] | Potency [6] | outcome [18] | outcome [7] | outcome [8] | outcome [9] | outcome [10] | Potency [19] | outcome [11] | outcome [12] | outcome [13] | outcome [20] | outcome [14] | outcome [15] | outcome [16] | outcome [17]

COc1ccccc1Oc1c(NS(=O)(=O)c2ccc(C(C)(C)C)cc2)nc(-c2ncccn2)nc1OCCO
inactive: outcome [1] | outcome [2] | outcome [4] | outcome [5] | Potency [6] | outcome [18] | outcome [8] | outcome [9] | outcome [10] | Potency [19] | outcome [11] | outcome [12] | outcome [20] | outcome [14] | outcome [15] | outcome [16] | outcome [17]

O=c1[nH]cnc2nc[nH]c12
inactive: outcome [1] | outcome [2] | outcome [3] | outcome [5] | Potency [6] | outcome [18] | outcome [8] | outcome [9] | outcome [10] | Potency [19] | outcome [11] | outcome [12] | outcome [20] | outcome [14] | outcome [15] | outcome [16] | outcome [17]

CCCCCCCCCCCCCCCCC(C(=O)O)C(O)(CC(=O)O)C(=O)O (configuration not stated)
inactive: outcome [1] | outcome [2] | outcome [3] | outcome [5] | Potency [6] | outcome [18] | outcome [8] | outcome [9] | outcome [10] | Potency [19] | outcome [11] | outcome [12] | outcome [13] | outcome [20] | outcome [14] | outcome [15] | outcome [16] | outcome [17]

N[C@@H](Cc1ccc(O)cc1)C(=O)O
inactive: activity change, negative = inhibition [1] 1.13% [at 9.2 µM] | activity change, negative = cytotoxic [2] 18.1% [at 9.17 µM] | activity change, negative = cytotoxic [3] 6.24% [at 9.22 µM] | activity change, negative = cytotoxic [5] 2.23% [at 9.22 µM] | activity change, negative = cytotoxic [6] 11% [at 9.22 µM] | activity change, negative = cytotoxic [7] 15% [at 9.22 µM] | activity change, negative = cytotoxic [8] 16.3% [at 9.22 µM] | activity change, negative = cytotoxic [9] 14.8% [at 9.22 µM] | activity change, negative = cytotoxic [10] 5.3% [at 11.4 µM] | activity change, negative = cytotoxic [19] 17.5% [at 9.22 µM] | activity change, negative = cytotoxic [11] 6.26% [at 9.22 µM] | activity change, negative = cytotoxic [12] 11.7% [at 11.5 µM] | activity change, negative = cytotoxic [13] 18.9% [at 9.22 µM] | activity change, negative = cytotoxic [20] 9.85% [at 11.5 µM] | activity change, negative = cytotoxic [14] 14.4% [at 9.22 µM] | activity change, negative = cytotoxic [15] -16.1% [at 9.22 µM] | activity change, negative = cytotoxic [16] 11.3% [at 9.22 µM] | activity change, negative = cytotoxic [17] 21.6% [at 9.22 µM]

NS(=O)(=O)c1ccc(NC(=O)CCC(=O)O)cc1
inactive: outcome [1] | outcome [2] | outcome [3] | outcome [5] | Potency [6] | outcome [18] | outcome [7] | outcome [8] | outcome [9] | outcome [10] | Potency [19] | outcome [11] | outcome [12] | outcome [13] | outcome [20] | outcome [14] | outcome [16] | outcome [17]

COc1nccnc1NS(=O)(=O)c1ccc(N)cc1
inactive: outcome [1] | outcome [2] | outcome [3] | outcome [5] | Potency [6] | outcome [18] | outcome [7] | outcome [8] | outcome [9] | outcome [10] | Potency [19] | outcome [11] | outcome [12] | outcome [13] | outcome [20] | outcome [14] | outcome [15] | outcome [16] | outcome [17]

COc1ccc(C(=O)N2CCN(CC(=O)N3CCOCC3)CC2)cc1
inactive: outcome [1] | outcome [2] | outcome [3] | outcome [5] | Potency [6] | outcome [18] | outcome [7] | outcome [8] | outcome [9] | outcome [10] | Potency [19] | outcome [11] | outcome [12] | outcome [13] | outcome [20] | outcome [14] | outcome [15] | outcome [16] | outcome [17]
